Assay results as given in PubChem BioAssay AID651640 (Broad Institute, 2012).
Several values for one entry are separate records, joined by “and”; a condition that tells them apart may be missing. Equal entries are not always repeated. Screen size: about 350,000 compounds; about 6,000 (1.7%) were called active. About 5% were inconclusive and are not listed. Cut-off read from the data, not from the text of the source: active = CPE inhibition above about 20% (passing the limit was not always enough); inconclusive = no clear call, values can overlap the other calls; tested in BHK-21 cells. This excerpt belongs to a sample that is enriched for actives. Where a structure was tested more than once in an assay, its records may differ in their call.

Assay: inhibitors of DENV2 cytopathic effect, primary screen, cell-based, plate reader, single concentration (AID 651640);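 note: 0% = median of neutral control wells and 100% = median of positive control wells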
Settings: DENV2-infected cells, cytopathic effect rescue, at 9.99 µM, stronger effect = higher value
With `C[C@H](CO)N1C[C@H](C)[C@H](CN(C)Cc2ccncc2)Oc2ncc(C#Cc3cccc(F)c3)cc2C1=O` the CPE inhibition was 13.5% (inactive).
For `COc1cc(CN2CC3(CN(S(=O)(=O)c4cn(C)cn4)C3)c3c(n(C)c4cc(OC)ccc34)[C@H]2CO)cc(OC)c1`, the CPE inhibition was 58.8% (active).
With `C[C@@H]1CCCCO[C@@H](CN(C)C(=O)Nc2ccc(C(F)(F)F)cc2)[C@H](C)CN([C@H](C)CO)C(=O)c2cc(NC(=O)C3CCCCC3)ccc2O1` the CPE inhibition was 22.5% (active).
With `O=S(=O)(c1ccccc1F)N1[C@@H]2CNC[C@H]1C2c1ccc(-c2cncnc2)cc1` (some centres not stated) the CPE inhibition was -1.33% (inactive).
For `COc1ccc(C#Cc2cnc3c(c2)C(=O)N([C@H](C)CO)C[C@@H](C)[C@@H](CN(C)C(=O)CN(C)C)O3)cc1`, the CPE inhibition was 33.2% (active).
In the case of `C[C@@H]1CN([C@@H](C)CO)C(=O)c2cc(NS(C)(=O)=O)ccc2O[C@@H]1CN(C)C(=O)Nc1ccccc1`, the CPE inhibition is reported as 4.47% (inactive).
With `CN1c2ccc(Br)cc2[C@H]2[C@H](CCN2S(=O)(=O)c2ccc(F)cc2)[C@@H]1CO` the CPE inhibition was 0.0605% (inactive).
In the case of `CCCNC(=O)Nc1ccc2c(c1)C(=O)N(C)C[C@@H](OC)[C@H](C)CN(CCC)[C@@H](C)CO2`, the CPE inhibition is reported as 3.79% (inactive).
With `O=C(c1ccncc1)N1CC(=O)N2[C@H](CO)[C@@H](c3ccc(-c4cccnc4)cc3)[C@H]2C1` the CPE inhibition was -6.23% (inactive).
With `COCC#Cc1cnc2c(c1)C(=O)N([C@@H](C)CO)C[C@H](C)[C@@H](CN(C)Cc1ccccc1)O2` the CPE inhibition was 7.93% (inactive).
For `CCCNC(=O)N1[C@@H]2CNC[C@H]1C2c1ccc(-c2ccccc2)cc1` (some centres not stated), the CPE inhibition was -5.46% (inactive) and 6.08% (inactive).
With `O=C(NC(=S)Nc1ccc(S(=O)(=O)Nc2ncccn2)cc1)c1cccc(Br)c1` the CPE inhibition was -1.82% (inactive).
In the case of `CN(C)C(=O)[C@@H]1[C@@H](CO)[C@@H]2Cn3c(ccc(-c4ccccc4)c3=O)[C@@H]2N1CCC(F)(F)F`, the CPE inhibition is reported as 3.4% (inactive).
With `C[C@H](CO)N1C[C@H](C)[C@@H](CN(C)C)Oc2ccc(NS(=O)(=O)c3cccs3)cc2C1=O` the CPE inhibition was -7.81% (inactive).
With `O=C(NCC1CC1)[C@@H]1[C@@H](CO)[C@@H]2Cn3c(ccc(-c4ccccc4)c3=O)[C@H]1N2Cc1nccs1` the CPE inhibition was -2.52% (inactive).
In the case of `COCCNC(=O)[C@H]1[C@H](CO)[C@H]2Cn3c(ccc(-c4ccccc4F)c3=O)[C@H]2N1C(=O)C1CCC1`, the CPE inhibition is reported as -1.96% (inactive).
In the case of `N#Cc1ccc(-c2ccc(C3[C@H]4CNC[C@@H]3N4S(=O)(=O)c3ccccc3F)cc2)cc1` (some centres not stated), the CPE inhibition is reported as 6.8% (inactive).
With `Cc1ccc(S(=O)(=O)N2C[C@@H](O)COC[C@@H]3O[C@@H](CC(=O)N[C@H]4CCN(Cc5ccccc5)C4)CC[C@H]32)cc1` the CPE inhibition was -6.36% (inactive).
For `Cc1nn(Cc2ccccc2)c(C)c1C(=O)NCCN1C(=O)S/C(=C\c2ccc(F)cc2)C1=O`, the CPE inhibition was -3.31% (inactive).
With `O=C(C[C@@H]1C=C[C@H](NC(=O)CCN2CCCCC2)[C@H](CO)O1)NCc1ccc(Cl)c(Cl)c1` the CPE inhibition was 0.258% (inactive).
For `C[C@@H](O)C#Cc1ccc([C@@H]2[C@H]3CN(C(=O)c4ccc5c(c4)OCO5)CCCCN3[C@H]2CO)cc1`, the CPE inhibition was 2.09% (inactive).
For `C[C@H](CO)N1C[C@H](C)[C@H](CN(C)S(=O)(=O)c2cccs2)Oc2c(NS(=O)(=O)c3ccc(Cl)cc3)cccc2C1=O`, the CPE inhibition was 24.5% (active).
In the case of `Cc1ccc(-c2ccc(CN3C(C)C(=O)N(Cc4cn(CCC5OCCCO5)nn4)CCS3(=O)=O)cc2)cc1` (configuration not stated), the CPE inhibition is reported as 86.5% (active).
For `O=C(C[C@@H]1CC[C@H](NC(=O)C2CCOCC2)[C@@H](CO)O1)Nc1ccccc1`, the CPE inhibition was 6.72% (inactive).
In the case of `Cc1noc(C)c1CCC(=O)N1CCCC(CO)(Cc2ccccc2)C1` (configuration not stated), the CPE inhibition is reported as 7.18% (inactive).
In the case of `CCOC(=O)[C@H]1[C@H]2COc3ccc(Cl)cc3[C@@H]2N2C(=O)c3cc(C)ccc3NC(=O)[C@@]12C`, the CPE inhibition is reported as 4.71% (inactive).
With `CCOc1ncccc1C(=O)Nc1ccc(S(=O)(=O)Nc2nc(C)cc(C)n2)cc1` the CPE inhibition was -5.45% (inactive).
For `C[C@@H]1CCCCO[C@@H](CN(C)C(=O)NC2CCCCC2)[C@@H](C)CN([C@H](C)CO)C(=O)c2cc(NC(=O)CCC(F)(F)F)ccc2O1`, the CPE inhibition was -1.91% (inactive).
In the case of `C[C@@H]1CN([C@H](C)CO)C(=O)c2cc(-c3ccccc3F)cnc2O[C@H]1CN(C)C(=O)CN(C)C`, the CPE inhibition is reported as -0.853% (inactive).
With `Cc1noc(C)c1S(=O)(=O)Nc1ccc2c(c1)C(=O)N([C@@H](C)CO)C[C@@H](C)[C@H](CN(C)Cc1ccc(-c3ccccc3)cc1)O2` the CPE inhibition was 35.7% (active).
In the case of `COc1ccc2c3c(n(C)c2c1)[C@@H](CO)N(C(=O)c1cccnc1)CC31CCN(C(=O)c2cccnc2)CC1`, the CPE inhibition is reported as -1.97% (inactive).
In the case of `CC(C)CC#Cc1ccc2c(c1)O[C@H](CN(C)C(=O)Cc1cccnc1)[C@H](C)CN([C@@H](C)CO)S2(=O)=O`, the CPE inhibition is reported as -0.534% (inactive).
With `C[C@@H]1CCCCO[C@@H](CN(C)S(=O)(=O)c2ccccc2)[C@@H](C)CN([C@@H](C)CO)C(=O)c2cc(NS(=O)(=O)c3cn(C)cn3)ccc2O1` the CPE inhibition was -3.06% (inactive).
With `COc1ccc(OC)c(C(C)NC(=S)Nc2ccc(S(=O)(=O)Nc3ncccn3)cc2)c1` (configuration not stated) the CPE inhibition was 49.8% (active).
With `OC[C@@H]1[C@H](c2ccc(C3=CCCC3)cc2)[C@H]2CN(Cc3ccncc3)CCCCN12` the CPE inhibition was 41% (active).
For `C[C@@H]1CN([C@@H](C)CO)C(=O)c2cc(N(C)C)ccc2O[C@H]1CN(C)Cc1ccc(C(F)(F)F)cc1`, the CPE inhibition was 2.48% (inactive).
With `Cc1noc(C)c1S(=O)(=O)Nc1ccc2c(c1)C(=O)N([C@@H](C)CO)C[C@@H](C)[C@@H](CN(C)C)O2` the CPE inhibition was 1.2% (inactive).
For `CO[C@@H]1CN(C)C(=O)c2ccc(NS(=O)(=O)c3cccc(C)c3)cc2OC[C@@H](C)NC[C@H]1C`, the CPE inhibition was 10.6% (inactive).
In the case of `O=C(N[C@H]1CC[C@@H](CCNS(=O)(=O)Cc2ccccc2)O[C@H]1CO)c1ccccc1F`, the CPE inhibition is reported as 5.12% (inactive).
With `C[C@@H]1CN([C@@H](C)CO)C(=O)c2cccc(NS(=O)(=O)c3ccc(F)cc3)c2O[C@H]1CN(C)S(=O)(=O)c1cccs1` the CPE inhibition was -1.22% (inactive).
For `Cc1noc(C)c1NC(=O)Nc1ccc2c(c1)C(=O)N([C@H](C)CO)C[C@H](C)[C@@H](CN(C)S(=O)(=O)c1cn(C)cn1)O2`, the CPE inhibition was 8.16% (inactive) and 22.2% (active).
In the case of `CCOc1ccc(/C=C/C(=O)N(CC)CC(=O)NCc2cccs2)cc1OC`, the CPE inhibition is reported as 67.5% (active).
For `Cc1ccc(C2Nc3ccccc3C(=O)N2CCN2CCNC2=O)cc1` (configuration not stated), the CPE inhibition was -0.485% (inactive).
For `CNC(=O)C[C@@H]1CC[C@@H]2[C@@H](COc3ccc(NC(=O)c4ccc(F)cc4)cc3C(=O)N2C)O1`, the CPE inhibition was -2.03% (inactive).
In the case of `C[C@H](CO)N1C[C@H](C)[C@@H](CN(C)Cc2ccc(Cl)c(Cl)c2)Oc2ccc(NC(=O)Nc3ccc(C(F)(F)F)cc3)cc2CC1=O`, the CPE inhibition is reported as -2.55% (inactive).
With `CCNc1ccc(C(=O)OCC(=O)N2c3ccccc3NC(=O)C2(C)C)cc1[N+](=O)[O-]` the CPE inhibition was -0.27% (inactive).
With `O=C(O)/C=C/c1cn(-c2ccccc2)nc1-c1cccs1` the CPE inhibition was 21.7% (active).
For `C/C=C/c1cnc2c(c1)C(=O)N([C@H](C)CO)C[C@H](C)[C@H](CN(C)C(=O)c1cccc(F)c1)O2`, the CPE inhibition was -1% (inactive).
In the case of `CC/C=C/C(=O)N1CC2(CC(c3cccc(NC(=O)CC)c3)=NO2)C[C@H]1C(N)=O` (some centres not stated), the CPE inhibition is reported as -7.83% (inactive).
For `O=S(=O)(c1ccccc1)N1CC[C@@H]2[C@H]1c1cc(C#Cc3cccc(F)c3)ccc1N[C@@H]2CO`, the CPE inhibition was -8.72% (inactive).
For `COCC#Cc1cnc2c(c1)C(=O)N([C@@H](C)CO)C[C@@H](C)[C@@H](CN(C)C(=O)Nc1ccccc1OC)O2`, the CPE inhibition was 8.53% (inactive).
For `CO[C@H]1CN(C)C(=O)c2cc(NS(=O)(=O)CC(F)(F)F)ccc2OC[C@@H](C)N(C(=O)c2ccc3c(c2)OCO3)C[C@@H]1C`, the CPE inhibition was 15.3% (inactive).
In the case of `C[C@@H]1CN([C@@H](C)CO)C(=O)c2cccc(N(C)C)c2O[C@@H]1CN(C)S(C)(=O)=O`, the CPE inhibition is reported as 1.61% (inactive).
In the case of `COc1ccc2c3c([nH]c2c1)[C@H](CO)N(Cc1cccc(F)c1)CC31CCN(Cc2ccccn2)CC1`, the CPE inhibition is reported as 5.05% (inactive).
With `Cc1ccc(S(=O)(=O)N2[C@@H](c3cccc(Cl)c3)C(C(=O)O)=CC[C@H]2c2ccc(Cl)c(Cl)c2)cc1` the CPE inhibition was 40% (active).
For `COc1ccc(C#Cc2cccc(-c3nc(C(=O)O)cc4c3[C@@H](CCO)N(S(=O)C(C)(C)C)C4)c2)cc1OC` (some centres not stated), the CPE inhibition was 0.722% (inactive).
In the case of `COc1ccc(CNC(=O)COC(=O)CCS(=O)(=O)c2ccc(C)cc2)cc1OC`, the CPE inhibition is reported as -2.46% (inactive).
With `Cc1ccc(S(=O)(=O)Nc2ccc3c(c2)C(=O)N([C@H](C)CO)C[C@H](C)[C@H](CN(C)Cc2ccc(Cl)c(Cl)c2)O3)cc1` the CPE inhibition was -4.04% (inactive).
For `CN(C)C(=O)[C@@H]1[C@@H](CO)[C@@H]2Cn3c(cccc3=O)[C@H]1N2C(=O)c1ccc(F)cc1`, the CPE inhibition was 2.89% (inactive).
In the case of `C[C@@H]1CN([C@H](C)CO)C(=O)c2cc(NC(=O)Nc3ccc4c(c3)OCO4)ccc2O[C@H]1CN(C)C(=O)Nc1ccccc1`, the CPE inhibition is reported as 6.05% (inactive).
For `CN(C)CCCNC(=O)C[C@@H]1C=C[C@H](NC(=O)c2ccccc2F)[C@H](CO)O1`, the CPE inhibition was -4.33% (inactive).
With `C[C@@H]1CN([C@@H](C)CO)C(=O)c2cc(NC(=O)Cc3ccccc3)ccc2O[C@@H]1CN(C)Cc1ccc(Oc2ccccc2)cc1` the CPE inhibition was -2.18% (inactive).
